Compound activity from PubChem BioAssay.
A selection: hits, their analogues and other compounds. The true share with any hit is near 19%.
IL-1B inflam inh: inflammasome signaling inhibition, IL-1 beta readout; AID 743279; activity change, % at 57.5 µM; 4.7% of 360,000 active; THP-1 LPS/ATP IL-1B secretion, AlphaLISA, 16 h; active compounds read low; in the data active means activity change below about -50%; inconclusive means mostly about -30% to -49%
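Secreted IL-1B measured by AlphaLISA bead assay after 16 h compound exposure of THP-1 cells; compounds (final up to 57.5 uM) added 1 h before LPS (250 ng/mL) and ATP (1.25 mM) stimulation; lower signal means less secretion.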
TDP1 inh: blocks human tyrosyl-DNA phosphodiesterase 1 | Q9NUW8 | Potency, µM (titrated, usually from 130 µM), for inactives: top-dose activity change, negative = inhibition, usual class: inhibitors | AID 485290 | 0.28% of 350,000 active | recombinant TDP1, AlphaScreen DNA substrate cleavage; further: potency means the concentration at half of the fitted maximal effect; nearly all actives have a fitted effect of over 40% in size
Target sequence (Q9NUW8 whole entry, looked up): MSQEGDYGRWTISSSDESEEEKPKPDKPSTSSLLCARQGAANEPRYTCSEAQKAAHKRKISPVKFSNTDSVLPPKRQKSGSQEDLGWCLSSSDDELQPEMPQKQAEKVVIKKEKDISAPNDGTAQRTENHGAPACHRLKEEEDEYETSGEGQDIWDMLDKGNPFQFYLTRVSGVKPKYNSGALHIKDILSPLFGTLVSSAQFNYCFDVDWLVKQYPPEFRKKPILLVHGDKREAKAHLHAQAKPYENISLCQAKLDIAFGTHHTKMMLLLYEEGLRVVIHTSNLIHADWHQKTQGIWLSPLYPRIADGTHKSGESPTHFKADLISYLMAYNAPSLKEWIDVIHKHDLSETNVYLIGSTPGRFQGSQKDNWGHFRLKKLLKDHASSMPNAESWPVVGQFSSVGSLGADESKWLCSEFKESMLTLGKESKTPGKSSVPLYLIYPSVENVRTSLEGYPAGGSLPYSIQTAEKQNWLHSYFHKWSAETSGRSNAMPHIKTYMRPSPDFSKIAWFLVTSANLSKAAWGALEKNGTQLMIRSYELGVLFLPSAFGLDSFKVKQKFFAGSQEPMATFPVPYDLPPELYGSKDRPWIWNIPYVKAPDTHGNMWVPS
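AlphaScreen read-out: signal falls as enzyme removes the 3' tyrosine-FITC from a 5'-biotinylated DNA oligo (15 nM, 5 min, RT). Enzyme was E. coli-made recombinant Tdp1 at 1 nM, exposed to compound for 15 min beforehand; beads 10 ug/ml, 10 min.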
DT40 TDP1 no CPT: qHTS for Inhibitors of human tyrosyl-DNA phosphodiesterase 1 (TDP1): qHTS in cells in absence of CPT; DT40 Tdp1-/- hTDP1 cells, no CPT, ATP luminescence, 48 h; Potency, µM (doses to about 46.2 µM), for the others: top-dose activity change, negative = growth inhibition, hits mostly inhibitors; 15% of 420,000 active; AID 686978, 2013; further: potency means the concentration at half of the fitted maximal effect; nearly all actives have a fitted effect of over 55% in size
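Cells were dispensed at 400 per well, compounds added by pin tool, plates incubated ≥48 hr at 37 °C, then CellTiter-Glo added for 30 min at room temperature before luminescence reading. Line: DT40 Tdp1-/- complemented with hTDP1; camptothecin omitted.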
TDP1 cell CPT: growth inhibition of DT40 Tdp1-/-;hTDP1 cells with camptothecin (screen for TDP1 inhibitors); chicken DT40 Tdp1-/-;hTDP1 cells + 20 nM CPT, ATP luminescence, 48 h; Potency, µM (highest dose often 46.2 µM), for the others: at the top dose activity change, negative = growth inhibition, usual class: inhibitors; 12% of 420,000 active; AID 686979; further: potency means the concentration at half of the fitted maximal effect; nearly all actives have a fitted effect of over 55% in size
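Chicken DT40 Tdp1-/- cells complemented with human TDP1, 400 cells/well, exposed to compounds plus 20 nM camptothecin for at least 48 h at 37 C; viability read as ATP content by CellTiter-Glo luminescence.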
ELG1 repair inh: blocks ELG1-dependent DNA repair in HEK293T cells; HEK293T ELG1-luciferase reporter, luminescence, 16 h; DNA damage induced by 5-fluorouridine; Potency, µM (top dose mostly 46.1 µM), inactives show at the top dose activity change, negative = inhibition, actives largely listed as inhibitors; 2.3% of 330,000 active; AID 504467; further: potency means the concentration at half of the fitted maximal effect; nearly all actives have a fitted effect of over 55% in size
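Overnight (16 hr) co-exposure of 2,000 cells/well to 5-fluorouridine and compound at 37 °C preceded detection. Luciferase was quantified via ONE-Glo luminescence; loss of signal denotes inhibition.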
Giardia killer: Giardia lamblia killing; Giardia lamblia trophozoite viability; activity change, % at 7.66 µM, hits read low; 0.15% of 340,000 active; AID 540267; in the data active means activity change below about -80%; inconclusive means between about -30% and that limit;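 further: parasites exposed to compound for two days anaerobically before the ATP read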
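ATP-content bioluminescence gauges trophozoite survival. Cells (100/well) receive compound and incubate anaerobically for 48 hrs at 37 deg C; detection reagent follows for 15-30 min at room temperature.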
Starred values were filed as active, the others as inactive; ? = inconclusive; / = no result given; [ ] = dose if it differs, or a comment. Unless noted, the call rests on the fitted dose curve; in most records, active means well fitted curve in the direction sought with a large enough effect; inconclusive means small, poorly fitted or top-dose-only effect, or another doubt; inactive means no such curve, though single readings can be large; an effect the other way counts as inactive or inconclusive. On the % scale 0 is the no-effect control and ±100 the full control effect.

SMILES	IL-1B inflam inh	TDP1 inh	DT40 TDP1 no CPT	TDP1 cell CPT	ELG1 repair inh	Giardia killer
CCN(CC(=O)NCc1cccs1)C(=O)c1cccc(S(=O)(=O)NCc2ccccc2)c1	-12	-3%	-21%	-13%	7%	-21
Cc1oc(-c2cccc(Cl)c2)nc1CS(=O)(=O)CC(=O)NC(C)CCc1ccccc1 (stereo unspecified)	/	6%	?	-30%	/	/
O=C1c2[nH]nc(-c3ccc(F)cc3)c2C(c2ccccc2F)N1c1ccccc1 (stereo unspecified)	/	/	21µM*	?	/	/
COc1ccc(-n2c(=O)c(-c3ccc(Cl)cc3)nc3cnc(N4CCOCC4)nc32)cc1	/	/	-12%	14%	/	/
COC(=O)[C@@H]1C[C@@]2(O)[C@H](O)[C@H](O)[C@H](O)C[C@H]2N1Cc1ccc(-c2ccccc2)cc1	-71*	-9%	-8%	-29%	5%	-5
COc1ccc(-c2noc(CCC(=O)N3CCN(c4cccc(Cl)c4)CC3)n2)cc1	4	0%[56.1 µM]	23µM*	?	?	2
COc1ccc(-n2c(CCc3ccccc3)nnc2SCC(=O)c2ccc(Cl)cc2)cc1	?	1%	?	?	?	-9
COc1ccc(NC(=O)Cn2c(=O)n(Cc3ccco3)c(=O)c3sc4ccccc4c32)cc1OC	/	/	-19%	-2%	/	/
COc1cc(NCC(=O)Nc2cccc(S(=O)(=O)N3CCCCC3)c2)cc(OC)c1OC	-26	7%	-1%	-18%	-8%	38
Cc1cc(=O)n2c(C(=O)Nc3ccc(Br)cc3)c(C(=O)Nc3ccccc3)sc2n1	/	4%	2%	-15%	/	/
COC(=O)c1c(NC(=O)CS(=O)(=O)c2ccc(C)cc2)sc2c1CCCC2	/	5%	16µM*	?	/	/
Nc1ccc2c(c1)C1(CCC2)NC(=O)NC1=O (stereo unspecified)	0	/	0%	-6%	/	/
CCc1c(C(=O)NCc2ccccc2Cl)[nH]c(C)c1C(C)=O	30	8%	16µM*	23µM*	?	-14
COc1cccc(CNC(=O)CCC2CCCN(C(=O)c3cc(C4CC4)[nH]n3)C2)c1 (stereo unspecified)	6	/	-12%	?	1%	-7
Cc1noc(C)c1NC(=O)N(C)C[C@H]1Oc2ccc(NC(=O)c3ccncc3)cc2C(=O)N([C@H](C)CO)C[C@@H]1C	13	0%	3%	-9%	13%	8
COc1ccccc1NC(=O)Nc1nc(CC(=O)Nc2cccc(F)c2)cs1	-9	0%	?	?	?	-5
CCCCn1cnc2c(Sc3c([N+](=O)[O-])ncn3C)nc(N)nc21	-95*	/	?	-12%	/	-20
Cn1c(CNC(=O)CSc2nc(-c3cccc(Cl)c3)nc3cc(=O)[nH]n23)nc2ccccc21	/	-3%	1%	-15%	/	/
CC(=O)c1ccc(S(=O)(=O)N2CCN(c3nc(-c4cccnc4)nc4ccccc34)CC2)cc1	-13	0%	?	21µM*	?	5
COc1cc(CNc2nc(C)c(-c3ccn(CC4CCCN(C)C4)n3)s2)ccc1F (stereo unspecified)	/	/	23µM*	-15%[9.04 µM]	/	/
CCCN1C(C(=O)c2ccccc2)=C(OC(=O)c2ccc(OC)cc2)c2ccccc2S1(=O)=O	/	9%	5.2µM*	5.2µM*	/	/
O=C(Nc1cc(C(F)(F)F)cc(C(F)(F)F)c1)c1ccc(Cn2cc(C(F)(F)F)ccc2=O)cc1	29	8%	16µM*	21µM*	-4%	-10
O=C(N/N=C/C=C/c1ccccc1)c1cccnc1	-3	7%	?	21µM*	5%	10
CCN(CC)C(=O)c1cc2c(=O)n3cccc(C)c3nc2s1	17	/	-23%	-7%	?	4
